Molecules are shown by their SMILES. Values joined by “and” are separate entries in the source; they are usually repeats but may differ in a detail not shown here. Identical values can stand only once. Among all 6,400 compounds or so, about 610 (9.5%) were called active. Cut-off read from the data, not from the text of the source: active = activity change below about -70%; inconclusive = no clear call, values can overlap the other calls; inactive = above that. The entries come from a sample that favours actives as a whole. More than one record can exist for a structure, and the calls need not agree.

This experiment in a line: T. gondii ME49Luc in HeLa cells, luciferase assay, 72 h, no IFN-y (AID 1259421). The following applies: stronger effect = lower value, concentration not given here.
On to `CN[C@@H](C)[C@H](O)c1ccccc1`, for which the activity change, negative = inhibition was -0.966% (inactive).
For `C#CC1(O)CCC2C3CCC4=CC(=O)CCC4(C)C3CCC21C` (stereo not given), the activity change, negative = inhibition is -6.31% (inactive) and -17.5% (inactive).
On to `CC(C)[C@@H](CN1CC[C@@](C)(c2cccc(O)c2)[C@@H](C)C1)NC(=O)[C@H]1Cc2ccc(O)cc2CN1`, for which the activity change, negative = inhibition is 7.74% (inactive).
On to `COc1ccc2c(c1OC)CN1CCc3cc4c(cc3C1C2)OCO4` (stereo not given), for which the activity change, negative = inhibition is 15.2% (inactive).
With `Oc1ccc2c(c1)[C@@]13CCCC[C@@]1(O)[C@@H](C2)N(CC1CCC1)CC3` the figure was 18.4% (inactive); with `C1CN2CCC1CC2`, 14.5% (inactive); with `c1ccc(CC(c2ccccc2)N2CCCCC2)cc1` (stereo not given), 9.17% (inactive) and 15.7% (inactive).
Consider `C/C1=C/C[C@@H](/C(C)=C/c2csc(C)n2)OC(=O)C[C@H](O)C(C)(C)C(=O)[C@H](C)[C@@H](O)[C@@H](C)CCC1`, for which the activity change, negative = inhibition was -85.9% (active).
As to `C[C@]12CC[C@H](O)C[C@H]1CC[C@@H]1[C@@H]2CC[C@]2(C)[C@@](O)(c3ccoc3)CC[C@]12O`, the activity change, negative = inhibition is 2.9% (inactive).
With `COc1cc([C@@H]2c3cc4c(c(O)c3C[C@H]3COC(=O)[C@@H]32)OCO4)cc(OC)c1OC` the figure was -71.9% (active); with `CC(C)C1(NC(=O)C2CC3c4cccc5[nH]cc(c45)CC3N(C)C2)OC2(O)C3CCCN3C(=O)C(Cc3ccccc3)N2C1=O` (stereo not given), -21.5% (inactive).
Consider `CCC(C)C(=O)O[C@H]1[C@H](O)C2C(CN3CC(C)CCC3[C@@]2(C)O)C2C[C@]34O[C@]5(O)C(OC(=O)C(C)(O)CC)CC[C@@]3(C)C5C(OC(C)=O)[C@@H](OC(C)=O)C4[C@@]21O` (stereo not given in full), for which the activity change, negative = inhibition is 1.67% (inactive).
With `OC1(c2ccc(Cl)cc2)c2ccccc2C2=NCCN21` (stereo not given) the figure was 22.1% (inactive).
With `C=CCN1CCC23c4c5ccc(O)c4OC2C(=O)CCC3(O)C1C5` (stereo not given) the figure was -2.6% (inactive); with `COc1cc([C@@H]2c3cc4c(cc3[C@H](OC(C)=O)[C@H]3COC(=O)[C@H]23)OCO4)cc(OC)c1OC`, -81.6% (active); with `O=C1CC2OCC=C3CN4CC[C@]56c7ccccc7N1C5[C@H]2[C@H]3CC46` (stereo not given in full), 15.9% (inactive) and 2.19% (inactive).
With `Cc1ccc(C[N+](C)(C)C)o1` the figure was 0.893% (inactive) and 9.89% (inactive); with `CN1C(=O)N(C)C2C1N(C)C(=O)N2C` (stereo not given), 5.58% (inactive); with `CCCCCCCCCOc1ccc2[nH]cc(CCN)c2c1`, 7.94% (inactive).
Consider `CN(C)[C@@H]1C(=O)C(C(N)=O)C(=O)[C@@]2(O)C(=O)C3C(=O)c4c(O)cccc4[C@](C)(O)[C@H]3C[C@@H]12` (stereo not given in full), for which the activity change, negative = inhibition is 4.49% (inactive).
For `Fc1ccc(C(OCCN2CCN(C/C=C/c3ccccc3)CC2)c2ccc(F)cc2)cc1`, the activity change, negative = inhibition was -83.2% (active) and -79.9% (active).
With `CC1(C)CC(O)CC(C)(C)N1O` the figure was 8.37% (inactive) and 5.38% (inactive) and 2.68% (inactive); with `Cc1ccc2c(c1)C1(CCN(CCc3nc(-c4ccccc4)oc3C)CC1)OC(=O)N2`, 0.534% (inactive) and -16.6% (inactive).
With `C[C@]12CCC3c4ccc(OC(=O)N(CCCl)CCCl)cc4CCC3C1CC[C@@H]2O` (stereo not given in full) the figure was -52.4% (inactive); with `c1ccc2c(c1)[I+]c1ccccc1-2`, -67.1% (inactive) and -88.6% (active).
With `ClC=C(Cl)Cl` the figure was 8.81% (inactive); with `COc1cc2c(cc1OC)-c1c(oc3c4c(ccc3c1=O)OC(C(C)C)C4)CO2` (stereo not given), 16.2% (inactive).
As to `C=CC[C@]1(O)CCC2C3CCC4=CC(=O)CCC4=C3C=C[C@@]21C` (stereo not given in full), the activity change, negative = inhibition was 11.2% (inactive).
With `COC[C@@H](NC(C)=O)C(=O)NCc1ccccc1` the figure was -51% (inactive); with `O=C1/C(=C/c2ccccc2)C[C@@]2(O)C3Cc4ccc(O)c5c4[C@@]2(CCN3CC2CC2)[C@H]1O5`, 1.86% (inactive); with `CC(C)C[C@H](NC(=O)[C@H](Cc1ccccc1)NC(=O)CNC(=O)[C@H](C)NC(=O)[C@@H](N)Cc1ccc(O)cc1)C(=O)O`, 15.2% (inactive).
For the compound `C[C@@H]1C[C@@H]([C@H](O)CC2CC(=O)NC(=O)C2)C(=O)[C@@H](C)C1`, the activity change, negative = inhibition was -81.3% (active) and -84.7% (active).
With `C[C@]12CC[C@@H](O)C[C@@H]1CC[C@@H]1[C@@H]2CC[C@]2(C)C(=O)CC[C@@H]12` the figure was 9.11% (inactive); with `CC1OC(OC2CC(O)C3(CO)C4C(O)CC5(C)C(C6=CC(=O)OC6)CCC5(O)C4CCC3(O)C2)C(O)C(O)C1O` (stereo not given), -83.7% (active); with `C[C@]12CCC(=O)C=C1CCC1C2CC[C@@]2(C)C1CC[C@H]2O` (stereo not given in full), 2.85% (inactive).
With `CCCN1CCCC2Cc3[nH]ncc3CC21` (stereo not given), the activity change, negative = inhibition was 1.31% (inactive).
With `CC(=O)OCC1=C(C(=O)O)N2C(=O)[C@@H](NC(=O)CCCC(N)C(=O)O)C2SC1.[Zn]` (stereo not given in full) the figure was 20.4% (inactive); with `O=C1Nc2ccccc2C2(CCN(CCc3ccc(C(F)(F)F)cc3)CC2)O1`, 16.5% (inactive) and 18.9% (inactive).
With `COC1(C[S@@](=O)c2ccccc2)CCN(CCc2c[nH]c3ccc(F)cc23)CC1` the figure was 22.1% (inactive).
With `C=C1CCC2(O)C3Cc4ccc(O)c5c4C2(CCN3CC2CC2)C1O5` (stereo not given) the figure was 12.3% (inactive); with `N#CC(C#N)=NNc1ccc(OC(F)(F)F)cc1`, 20% (inactive); with `C=C(C)CN1CC[C@]23c4c5ccc(O)c4O[C@H]2c2[nH]c4ccccc4c2C[C@@]3(O)C1C5`, 3.03% (inactive) and 27.5% (inactive).
As for `Cc1nnc2n1-c1sc(CCC(=O)N3CCOCC3)cc1C(c1ccccc1Cl)=NC2`, the activity change, negative = inhibition is 10% (inactive) and 7.36% (inactive).
With `C[C@@H]1CN(C2CCC(C#N)(c3ccc(F)cc3)CC2)CC[C@]1(C(=O)O)c1ccccc1` (stereo not given in full) the figure was -7.9% (inactive); with `CN1CCC2=C(C1)c1ccccc1Cc1ccccc12`, 3.96% (inactive).
With `O=C(O)C(Cl)Cl` the figure was 30.7% (inactive).
With `Cc1cc(C)cc(C(=O)OC2CC3CCC(C2)N3C)c1` (stereo not given) the figure was -12.3% (inactive) and -9.52% (inactive); with `C[C@]12CC/C(=N\OCCN)C[C@@H]1C(=O)C[C@@H]1[C@@H]2CC[C@]2(C)C(=O)CC[C@@H]12`, 14.1% (inactive); with `CC(=O)O[C@H]1C[C@H](O[C@H]2[C@@H](O)C[C@H](O[C@H]3[C@@H](O)C[C@H](O[C@H]4CC[C@@]5(C)C(CCC6C5C[C@@H](O)[C@]5(C)[C@@H](C7=CC(=O)OC7)CC[C@]65O)C4)O[C@@H]3C)O[C@@H]2C)O[C@H](C)[C@H]1O[C@@H]1O[C@H](CO)[C@@H](O)[C@H](O)[C@H]1O` (stereo not given in full), -75.3% (active) and -89.3% (active).
Regarding `CC(=O)O[C@H]1C[C@@H](OC(C)=O)C(C)(C)C2C[C@@H](OC(C)=O)[C@]3(C)C(CC[C@@]4(C)[C@H](c5ccoc5)C(=O)[C@H]5O[C@]543)[C@]21C` (stereo not given in full), the activity change, negative = inhibition is 11.1% (inactive).
With `CC(C)(C)NCC(O)COc1cccc2[nH]c(C#N)cc12` (stereo not given) the figure was -74.6% (active); with `CC(C(=O)OC1CC2CCC(C1)N2C)c1ccc(Br)cc1` (stereo not given), -1.35% (inactive) and 1.24% (inactive); with `NC(=O)CS(=O)C(c1ccccc1)c1ccccc1` (stereo not given), -1.56% (inactive).
With `Nc1ccc([As](=O)(O)O)cc1` the figure was 2.94% (inactive); with `CN1CCc2cc3c(cc2C1[C@@H]1OC(=O)c2c1ccc1c2OCO1)OCO3` (stereo not given in full), 8.11% (inactive); with `O=C1Nc2ccc(Cl)cc2C(c2ccccc2)=NC1O` (stereo not given), 20.6% (inactive).
With `C[C@]12CC[C@@H](O)C[C@@H]1CC[C@@H]1[C@@H]2CC[C@]2(C)[C@@H](C(=O)CO)CC[C@@H]12` the figure was 8.82% (inactive).
For the compound `CCNC(=O)[C@H]1O[C@@H](n2cnc3c(N)ncnc32)[C@H](O)[C@@H]1O`, the activity change, negative = inhibition is -4.22% (inactive).
Turning to `C[C@@H]1O[C@@H](O[C@H]2C[C@@H](O)[C@]3(CO)C4C(CC[C@]3(O)C2)[C@@]2(O)CC[C@H](C3=CC(=O)OC3)[C@@]2(C)C[C@H]4O)[C@H](O)[C@H](O)[C@H]1O` (stereo not given in full), the activity change, negative = inhibition was -88.6% (active).
With `C[C@]1(O)CC[C@H]2[C@@H]3CCC4=CC(=O)CC[C@]4(C)[C@@]3(F)[C@@H](O)C[C@@]21C` the figure was 2.26% (inactive); with `C[C@]12CCC3[C@@H](CC[C@@H]4C[C@H](O)CC[C@]34C)[C@@H]1CCC2=O` (stereo not given in full), 8.25% (inactive).
With `CC(=O)[C@H]1CC[C@H]2[C@@H]3CC[C@H]4C[C@H](O)CC[C@]4(C)[C@H]3C(=O)C[C@]12C` the figure was 12.1% (inactive).
Consider `CC(C)(C)CC(C)(C)c1ccc(O)cc1`, for which the activity change, negative = inhibition was 5.73% (inactive).
With `COC(=O)/C=C/C(=O)N[C@@H]1CC[C@@]2(O)[C@H]3Cc4ccc(O)c5c4[C@@]2(CCN3CC2CC2)[C@H]1O5` the figure was 16.5% (inactive); with `CCC(Oc1ccc(Cl)cc1)C(=O)OC1CC2CCC(C1)N2C` (stereo not given), -2.85% (inactive) and -12.4% (inactive).
With `C#Cc1cccc2c1c(C(=O)c1ccc(Cn3c(C)nc4cnccc43)c(F)c1)cn2C(=O)N(C)C` the figure was -7.53% (inactive).
With `COc1cccc2c1C(=O)c1c(O)c3c(c(O)c1C2=O)C[C@@](O)(C(=O)CO)C[C@@H]3O[C@H]1C[C@H](N2CCO[C@H](OC)C2)[C@H](O)[C@H](C)O1` the figure was -77.1% (active); with `CC(C)CCCC1(C)C=Cc2c(O)c3c(c(CCC(C)C)c2O1)OC12C(CC4CC1C(C)(C)OC2(CCC(C)C(=O)O)C4O)C3=O` (stereo not given), -3.34% (inactive).
With `CCNC(=O)C1OC(n2cnc3c(N)ncnc32)C(O)C1O` (stereo not given), the activity change, negative = inhibition was 1.34% (inactive).
With `N#CC(C#N)=NNc1cccc(Cl)c1` the figure was 9.63% (inactive); with `CC12CCC3C(CCC4C(=O)C(=O)CCC43C)C1CCC2=O` (stereo not given), 21.2% (inactive); with `COC(=O)N1CCN(C(=O)Cc2ccc(Cl)c(Cl)c2)C(CN2CCCC2)C1` (stereo not given), 6.7% (inactive).
With `O=C1NC(=O)c2c1c1c3ccccc3[nH]c1c1[nH]c3ccccc3c21`, the activity change, negative = inhibition was -28.7% (inactive) and -11.9% (inactive).
Regarding `CN(C(=O)Cc1ccccc1)C(CN1CCCC1)c1ccccc1` (stereo not given), the activity change, negative = inhibition was 6.5% (inactive).
With `CCC1/C=C/C=C/C[C@H](C)[C@@H](O)[C@](C)(O)C(=O)[C@@H](C)[C@H](O)[C@@H](C)C(=O)[C@H](C)[C@@H](O)[C@H](C)/C=C/C(=O)OC2[C@@H](C)C(CC1)OC1(CC[C@@H](C)C(C[C@H](C)O)O1)[C@@H]2C` (stereo not given in full) the figure was -89.1% (active).
With `CN1C2C[C@H](OC(=O)[C@H](CO)c3ccccc3)C[C@@H]1[C@@H](O)C2` the figure was 6.31% (inactive); with `CNc1ccccc1C(=O)O`, -1.44% (inactive); with `CC1(C)C(=O)C=C[C@@]2(C)C1C[C@@H](O)[C@]1(C)C2CC[C@@]2(C)[C@H](c3ccoc3)OC(=O)[C@H]3O[C@]321` (stereo not given in full), 13.2% (inactive).
Regarding `COC1=CC(=O)OC(/C=C/c2ccccc2)C1` (stereo not given), the activity change, negative = inhibition is 9.89% (inactive).
With `CCCCC(CC)COC(=O)c1ccccc1C(=O)OCC(CC)CCCC` (stereo not given) the figure was 9.98% (inactive).

The record behind these values is PubChem BioAssay AID1259421 (Broad Institute, 2018).
